MEKK2 mut-MEK5 = MEK5 binding signal on mutant MEKK2 PB1, primary screen, biochemical, multiplex bead flow cytometry, Alexa488-MEK5; hit rate 0.35% among 290,000; AID 1530, 2009; Alexa488-MEK5 binding to MEKK2 mutant; percent response, % at 10 µM; in the data active = percent response above about 24%, passing the limit was not always enough
MEKK3 PB1 HTS = modulators of MEKK3-MEK5 PB1 binding, primary screen, biochemical, wildtype MEKK3, multiplex bead flow cytometry, Alexa488-MEK5; AID 1529, 2009; hit rate 1.4% among 290,000; bead-based flow cytometry, Alexa488-MEK5 binding to MEKK3; actives lie on both sides; 0 = blocked by unlabeled MEK5, 100 = vehicle; Mitogen-activated protein kinase kinase kinase 3 (Homo sapiens), Q99759; binding response (% of control), % at 10 µM;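 active = binding response more than 3 SD above or below the average of its plate-row segment, actives on both sides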;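 also: Alexa488 bead fluorescence after subtracting the streptavidin-only scavenger bead signal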
Rce1 inhib = yeast Rce1p protease inhibitors, primary screen, biochemical, fluorescence, cell-free homogeneous. CAAX prenyl protease 2 (Saccharomyces cerevisiae (strain ATCC 204508 / S288c)), Q03530. calls only. yeast membranes, quenched prenylated peptide cleavage fluorescence. hit rate 0.27% among 290,000;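 active = fall in fluorescence gain of 50% or more versus controls, with final raw signal at or below 3038400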
Target sequence (Q03530 whole entry, looked up): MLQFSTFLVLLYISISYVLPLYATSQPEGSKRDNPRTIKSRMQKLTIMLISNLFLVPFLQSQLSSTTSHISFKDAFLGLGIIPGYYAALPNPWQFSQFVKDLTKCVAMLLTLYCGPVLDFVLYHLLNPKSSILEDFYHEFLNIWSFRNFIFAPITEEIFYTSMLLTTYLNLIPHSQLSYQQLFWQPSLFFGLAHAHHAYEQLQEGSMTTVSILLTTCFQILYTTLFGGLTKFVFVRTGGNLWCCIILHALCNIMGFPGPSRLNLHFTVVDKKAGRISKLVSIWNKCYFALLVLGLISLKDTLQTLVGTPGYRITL
MEKK2wt PB1 HTS = modulators of MEK5 binding to wildtype MEKK2, primary screen, biochemical, multiplex bead flow cytometry, Alexa488-MEK5; hit rate 1.1% among 290,000; Alexa488-MEK5 binding to MEKK2 WT; actives lie on both sides; binding response (% of control), % at 10 µM; in the data active = binding response below about 67% or above about 130%
UBC13 inh = UBC13 polyubiquitin chain formation inhibitors, primary screen, biochemical, TR-FRET, uHTS. inhibition, % at 20 µM. hit rate 0.47% among 330,000. AID 485273, 2010; in the data active = inhibition above about 45%, passing the limit was not always enough
Target sequence (P61088 whole entry, looked up): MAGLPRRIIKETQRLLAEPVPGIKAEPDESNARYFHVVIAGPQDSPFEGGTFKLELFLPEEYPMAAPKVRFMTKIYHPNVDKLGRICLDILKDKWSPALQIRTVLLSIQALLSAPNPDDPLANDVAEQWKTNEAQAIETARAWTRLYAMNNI
MEKK2wt confirm = modulators of MEK5 binding to wildtype MEKK2, confirmation, biochemical, single concentration, multiplex bead flow cytometry; shares compounds with MEKK3 PB1 HTS; Alexa488-MEK5 binding to MEKK2 WT; actives lie on both sides; binding response (% of control), % at 10 µM; hit rate 2.4% among 5,900; AID 1892, 2009; in the data active = binding response below about 16% or above about 210%; inactive = in between
MEKK2mut confirm = mutant MEKK2 PB1-MEK5 binding signal retest – biochemical, single concentration, multiplex bead flow cytometry, confirmation. shares compounds with MEKK3 PB1 HTS. Alexa488-MEK5 binding to MEKK2 mutant. percent response, % at 10 µM. hit rate 2% among 5,900. AID 1893, 2009; in the data active = percent response mostly above about 71%, no sharp cut-off; inactive = mostly below about 38%;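 also: higher means compound restores mutant binding toward wildtype level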
MEKK3-MEK5 inh = MEKK3 wild-type PB1 binding to MEK5, inhibitors, confirmation, biochemical, bead multiplex flow cytometry, single concentration, wildtype | shares compounds with MEKK3 PB1 HTS | Alexa488-MEK5 binding to MEKK3; hits give low values | binding response (% of control), % at 10 µM | hit rate 1.8% among 5,900 | AID 1894, 2009;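 active = binding response below 72% of control, or above a set upper limit, though filed actives all read lower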;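 also: lower values mean stronger disruption of MEK5 binding to MEKK3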
A number is an active result; . = inactive; ? = inconclusive; / = no result given; + = active, no number; [ ] = another dose, or the depositor's remark. Sampled rows, rich in hits. Any-hit rate of the full collection: about 2.5%.

SMILES	MEKK2 mut-MEK5	MEKK3 PB1 HTS	Rce1 inhib	MEKK2wt PB1 HTS	UBC13 inh	MEKK2wt confirm	MEKK2mut confirm	MEKK3-MEK5 inh
COc1ccc(C(=O)OCC(=O)NCc2ccccc2)c(OC)c1OC	.	.	.	.	.	/	/	/
CC(=O)Oc1ccc(C(=O)[C@H]2[C@H]3C(=O)N(c4cccc5ccccc45)C(=O)[C@H]3[C@@H]3C=CC=NN32)cc1	.	179	.	.	.	.	.	.
C#CCOCCOCCOCCNc1nc(N2CCN(C(=O)[C@H]([C@@H](C)CC)n3cc([C@@H](N)CO)nn3)CC2)nc(N2CCN(C(=O)[C@H]([C@@H](C)CC)n3cc([C@@H](N)CO)nn3)CC2)n1	.	.	.	.	.	/	/	/
COc1ccccc1CNC(=O)c1cc(-c2ccncc2)nc2c(Cl)cccc12	.	.	.	.	.	/	/	/
O=C(OCC1COc2ccccc2O1)c1c(F)cccc1F (configuration not stated)	.	66[inhibitor]	.	.	.	.	.	.
Nc1n[nH]c2cc(=O)n(-c3ccc(Cl)cc3)nc12	.	.	.	.	.	/	/	/
CCOC(=O)C(NC(=O)Nc1ccc(Cl)cn1)(Oc1ccc(F)cc1)C(F)(F)F (configuration not stated)	.	152	.	.	.	.	.	.
CCOC(=O)NC(NCc1ccccc1)(C(F)(F)F)C(F)(F)F	.	137	.	.	.	.	.	.
O=C(O)/C=C(\Oc1ccccc1)C1(O)CCCCC1	.	.	.	.	.	/	/	/
COc1ccccc1NC(=O)CN1CCN(CC(=O)Nc2ccc3c(c2)OCCO3)CC1	24.0	.	/	.	.	.	.	.
CCCSc1nc(N)cc(=O)[nH]1	.	35.0[inhibitor]	.	46.0[inhibitor]	.	.	.	.
CCC(C)NC(=O)C1CCN(S(=O)(=O)N2CCCC2)CC1 (configuration not stated)	.	1.0[inhibitor]	.	-3.0[inhibitor]	.	.	.	.
COc1ccc(-c2noc(N3CCC(C(=O)Nc4cc(OC)c(OC)c(OC)c4)CC3)n2)cc1	.	.	.	.	.	/	/	/
C=CCn1c(N)cc(=O)nc1SCC(=O)Nc1ccc(C(=O)OCC)cc1	.	.	.	.	.	/	/	/
CCC(=O)Nc1nnc(SCc2ccc(F)cc2)s1	.	2.0[inhibitor]	.	3.0[inhibitor]	.	.	.	.
CCOC(=O)/C(C)=C1\NC(C)(C)Cc2ccccc21	.	.	.	.	/	/	/	/
CN1CCN(c2ccc(Cl)cc2NC(=O)/C=C/c2cccc(F)c2)CC1	.	.	.	149	.	.	.	.
CCN(CC(O)CON=C1c2ccccc2-c2ccccc21)S(=O)(=O)c1ccc(C)cc1 (configuration not stated)	.	141	.	.	.	.	.	.
O=C(c1ccc(F)cc1)N1CCN2C(=O)c3ccccc3C12c1ccccc1 (configuration not stated)	.	60[inhibitor]	.	.	.	.	.	.
CN(C)/C=C1\NC(=S)N(c2ccccc2)C1=O	.	.	/	.	.	/	/	/
Cc1ccc(C2N(C)c3ccccc3-c3nc4ccccc4n32)o1 (configuration not stated)	.	.	?	.	.	/	/	/
O=C(COC(=O)Cc1cccs1)Nc1ccc(OC(F)(F)F)cc1	/	/	.	/	.	/	/	/
O=c1[nH]c(=S)[nH]c2c1C(c1cc([N+](=O)[O-])c(N3CCOCC3)cc1N1CCOCC1)O2 (configuration not stated)	.	142	/	.	.	.	.	.
CCN1CCN(c2nc3c(C)cccn3c(=O)c2/C=C(\C#N)C(=O)NCCOC)CC1	.	.	.	.	.	/	/	/
CCOc1cccc2sc(N(CCCN(C)C)C(=O)Cc3ccccc3)nc12	75	.	.	180	.	.	.	.
SMILES	MEKK2 mut-MEK5	MEKK3 PB1 HTS	Rce1 inhib	MEKK2wt PB1 HTS	UBC13 inh	MEKK2wt confirm	MEKK2mut confirm	MEKK3-MEK5 inh
CCOc1ccc2[nH]c(=O)c(CN(Cc3cccs3)Cc3nnnn3C(C)(C)C)cc2c1	.	.	.	.	.	/	/	/
Cc1c(C(=O)NCCc2ccccc2)oc2ccc(S(=O)(=O)N3CCOCC3)cc12	.	125.0	.	.	.	.	.	.
CCNc1oc(-c2cccc3ccccc23)nc1C#N	.	.	.	.	.	/	/	/
O=C(CCOc1ccccc1)Nc1cccc(S(=O)(=O)Nc2ccccc2Cl)c1	.	151.0	.	.	.	.	.	.
CCOC(=O)c1sc(NC(=O)c2cc3n(n2)C(C(F)(F)F)CC(c2cccs2)N3)c(C(=O)OCC)c1C (configuration not stated)	.	.	.	.	.	/	/	/
CCOc1ncccc1C(=O)OCc1c(F)cccc1Cl	.	.	.	.	.	/	/	/
Cc1nc(NCc2ccc3c(c2)OCO3)c2oc3ccccc3c2n1	.	70[inhibitor]	.	.	.	.	.	.
COc1ccc(S(=O)(=O)N(Cc2ccc(OC)c(OC)c2)Cc2ccco2)cc1	.	.	.	.	.	/	/	/
Cc1cc(Cl)ccc1NC(=S)NCC(C)C	.	138	.	.	.	.	.	.
COc1cccc(CNC(=O)CSc2nnc3c(n2)[nH]c2ccccc23)c1	.	.	/	.	.	/	/	/
